Measured values from PubChem BioAssay AID434927 (Sanford-Burnham Center for Chemical Genomics, 2010).
Values without a mark were called inactive. Activity calls are given as the source filed them.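 How the source made its calls: active means inhibition above about 23% in any of six single-dose repeats (limit read from the data); inactive means the rest.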

These compounds were tested against Intestinal-type alkaline phosphatase (Homo sapiens) (UniProt P09923) (assay: suppression of intestinal alkaline phosphatase activity – biochemical, luminescence, single concentration, uHTS hits, confirmation (AID 434927;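 further: plate controls were DMSO wells with enzyme for no effect and wells lacking enzyme for full effect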)). Settings: purified human IAP, CDP-Star luminescence, 30 min; at 8.3 µM; hits give high values.
Intestinal-type alkaline phosphatase (Homo sapiens), sequence (P09923 whole entry, looked up): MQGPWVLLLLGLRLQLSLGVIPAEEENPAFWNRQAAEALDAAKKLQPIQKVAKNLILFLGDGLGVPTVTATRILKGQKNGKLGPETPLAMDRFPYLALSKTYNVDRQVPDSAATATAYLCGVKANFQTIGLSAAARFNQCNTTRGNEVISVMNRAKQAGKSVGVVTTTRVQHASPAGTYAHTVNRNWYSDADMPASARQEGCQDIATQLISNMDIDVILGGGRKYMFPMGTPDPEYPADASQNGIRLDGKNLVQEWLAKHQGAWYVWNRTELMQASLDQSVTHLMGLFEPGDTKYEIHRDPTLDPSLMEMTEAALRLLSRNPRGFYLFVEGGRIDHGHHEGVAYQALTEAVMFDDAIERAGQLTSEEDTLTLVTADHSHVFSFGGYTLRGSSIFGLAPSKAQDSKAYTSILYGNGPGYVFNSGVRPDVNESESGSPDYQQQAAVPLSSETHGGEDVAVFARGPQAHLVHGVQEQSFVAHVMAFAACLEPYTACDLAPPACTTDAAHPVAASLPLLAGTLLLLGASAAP

**Q.** `CCCCOc1cccc(C2/C(=C(\O)c3ccc4c(c3)OCCO4)C(=O)C(=O)N2CCN2CCOCC2)c1` (stereo not drawn) was tested. Which inhibition did it give?
**A.** -90.6%

**Q.** With `CCOc1cc(/C=N/NC(=O)C(=O)N/N=C/c2ccc(O)c(OCC)c2)ccc1O` as the compound, how does the inhibition read?
**A.** -47.6%

**Q.** How did the inhibition turn out when `CNc1nnc(-c2cc3ccccc3oc2=O)s1` was run?
**A.** 33.1% (active)

**Q.** For `CN(Cc1ccccc1)C(=O)Nc1ccc(Cl)cc1`, which inhibition is on record?
**A.** -58.7%

**Q.** Which inhibition does the source give for `COc1cc(/C=C2\SC(=S)N(N(C)c3ccccc3)C2=O)ccc1O` here?
**A.** 60.4% (active)

**Q.** How did the inhibition turn out when `O=C(Nc1cccc(-c2cccc(F)c2)c1)C1CCN(C2CCC2)CC1` was run?
**A.** 67.6% (active)

**Q.** For `CC(NS(=O)(=O)c1ccc(Br)cc1)C(=O)Nc1nc2ccccc2[nH]1` (stereo not drawn), which inhibition is on record?
**A.** 66.7% (active)

**Q.** For `O=C(N/N=C/c1c(F)cccc1Cl)c1cc(C2CC2)[nH]n1`, which inhibition is on record?
**A.** 37.7% (active)

**Q.** `CCn1c(C)nc2cc(C(=O)N/N=C/c3cccc(O)c3O)ccc21` was tested. Which inhibition did it give?
**A.** -42.9%

**Q.** Which inhibition does the source give for `CCOc1ccccc1CN1CCC(n2nccc2NC(=O)CCc2ccccc2)CC1` here?
**A.** 26.6% (active)

**Q.** How did the inhibition turn out when `CN(Cc1ccccc1)C(=O)c1[nH]cnc1C(=O)Nc1nccs1` was run?
**A.** -141%

**Q.** `COc1cccc(/C=N/Nc2nc(-c3cccnc3)nc3ccccc23)c1` was tested. Which inhibition did it give?
**A.** -0.0482%

**Q.** With `O=C(COc1ccc2ccccc2c1Br)N1CCCCC1` as the compound, how does the inhibition read?
**A.** -50.2%

**Q.** Which inhibition does the source give for `O=C(COc1ccccc1Cl)N1CCN(c2ccc([N+](=O)[O-])c(N3CCCCC3)c2)CC1` here?
**A.** -60.9%

**Q.** `Cc1nn(C)c(C(=O)NNC(=S)NCc2ccccc2)c1Cl` was tested. Which inhibition did it give?
**A.** -141%

**Q.** With `Cc1ccc(O)c(N/C=C/C(=O)c2ccc(F)cc2)c1` as the compound, how does the inhibition read?
**A.** -120%

**Q.** For `CN(C)c1ccc(N=Nc2ccccc2Br)cc1`, which inhibition is on record?
**A.** -104%

**Q.** For `COC(=O)CN1C(=O)C(O)(CC(=O)c2ccc(C)cc2)c2ccccc21` (stereo not drawn), which inhibition is on record?
**A.** 45.9% (active)

**Q.** With `CCCCCCCn1c(=N)n(CC(=O)c2ccco2)c2ccccc21` as the compound, how does the inhibition read?
**A.** -49.6%

**Q.** Which inhibition does the source give for `C/C(=N/NC(=O)c1ccc(Cn2cccn2)o1)c1cccc(NC(=O)c2ccncc2)c1` here?
**A.** -101%

**Q.** With `N#CCN1C(=S)N=C(Nc2cccc(Cl)c2)C12CCCCC2` as the compound, how does the inhibition read?
**A.** -55.5%

**Q.** For `CCC(NC(=S)NC1CCCCC1)c1ccc(C(C)C)cc1` (stereo not drawn), which inhibition is on record?
**A.** -24.1%

**Q.** How did the inhibition turn out when `CC(C)(C)NC(=O)C(=O)NNC(=O)COc1ccccc1` was run?
**A.** 39% (active)

**Q.** `O=C(Cc1coc2ccc3ccccc3c12)NCc1ccccc1` was tested. Which inhibition did it give?
**A.** 59.4% (active)

**Q.** How did the inhibition turn out when `Cc1ccc(S(=O)(=O)N(CC(=O)Nc2ccc(C)cc2C)C(=O)N2CCN(C)CC2)cc1` was run?
**A.** -55.4%

**Q.** `O=C(NNC(=S)NC(=O)c1ccccc1[N+](=O)[O-])c1ccccc1O` was tested. Which inhibition did it give?
**A.** 27.4% (active)

**Q.** Which inhibition does the source give for `CCn1nc(C)c(CN2CCC(C(=O)Nc3cccc(-c4cccc(F)c4)c3)CC2)c1C` here?
**A.** 50.7% (active)

**Q.** How did the inhibition turn out when `CN1CCN(CCNC(=O)Cn2c(=O)c3cccn3c3ccc(F)cc32)CC1` was run?
**A.** 35.4% (active)

**Q.** Which inhibition does the source give for `Cc1cc(C)c2nc(SCC(=O)NNC(=O)c3ccco3)c(C)cc2c1` here?
**A.** -58.7%

**Q.** With `O=C(NC(=S)NNC(=O)c1ccccc1O)c1ccc(F)cc1` as the compound, how does the inhibition read?
**A.** 62.4% (active)

**Q.** For `COc1cccc(/C=N/Nc2nn3cnnc3c3ccccc23)c1O`, which inhibition is on record?
**A.** 40.4% (active)

**Q.** With `c1ccc(-c2cccc(-c3ccccn3)n2)nc1` as the compound, how does the inhibition read?
**A.** -113%

**Q.** With `COc1cccc(-c2nc(CS(=O)(=O)CC(=O)Nc3cc(OC)ccc3OC)c(C)o2)c1` as the compound, how does the inhibition read?
**A.** 31.5% (active)
